Source: ChEMBL document CHEMBL3988442, “University of Dundee, Small-Polar-MMV Screening Library” (2021)
The campaign covered roughly 69,000 compounds. About 420 (0.61%) showed an effect of 50% or more. What follows is part of a selection rich in strong results, with near analogues and random picks from the rest.

Molecular target: T1, Histidine--tRNA ligase (Leishmania infantum) (UniProt A4I591)
T1 sequence (whole entry): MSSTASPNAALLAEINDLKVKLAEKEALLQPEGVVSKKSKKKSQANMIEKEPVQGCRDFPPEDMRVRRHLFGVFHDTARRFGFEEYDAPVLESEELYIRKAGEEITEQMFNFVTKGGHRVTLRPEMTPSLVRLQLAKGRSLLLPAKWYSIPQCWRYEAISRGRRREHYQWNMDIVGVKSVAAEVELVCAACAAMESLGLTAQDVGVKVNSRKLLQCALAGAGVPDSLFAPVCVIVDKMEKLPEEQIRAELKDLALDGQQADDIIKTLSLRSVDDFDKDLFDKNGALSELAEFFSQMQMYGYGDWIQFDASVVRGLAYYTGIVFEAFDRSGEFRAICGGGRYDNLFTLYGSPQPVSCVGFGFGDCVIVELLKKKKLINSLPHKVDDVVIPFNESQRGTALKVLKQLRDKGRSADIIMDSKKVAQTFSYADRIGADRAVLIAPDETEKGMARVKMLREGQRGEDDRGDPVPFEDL
Test: Leishmania infantum Histidine tRNA synthetase (LdHisRS)
Assay type: functional
Parameters: scale not given: in the data most compounds retested in dose-response had high values
Details: 30 µM

SMILES | Percent Effect [%]
Cc1cccc(CN2C[C@@H]3COC[C@]3(CNC(=O)C3CC3)C2)c1 | 11.9
CS(=O)(=O)N[C@@H]1COC[C@@H]2CN(Cc3ccoc3)C[C@@H]21 | 6.94
Nc1cc(-c2nccnc2N2CCCC2)c2cc[nH]c2n1 | 20.2
Cc1ccc(C(=O)N2CCn3cnc(COCC4CC4)c3C2)cn1 | 15
Cc1ccncc1C(=O)N1C[C@H]2CN(CC3CCC3)C[C@@]2(C(=O)O)C1 | -1.64
c1cncc(NCCCNC2CCSC2)c1 (configuration not stated) | 28.6
CN(CCCOc1ccccc1Cl)C(=O)CN1CCCCCC1=O | 21.2
COc1ccccc1N1CCC(CNCc2cccc(OC)c2OC)C1 (configuration not stated) | 59.5
Cn1cc(NC(=O)C2CC(c3ccccc3)C2)ccc1=O (configuration not stated) | 71.3
O=C1O[C@@H]2CN(Cc3ccncc3)C[C@@H]2N1CCCN1CCOCC1 | -6.67
CN(C)C(=O)CN1CCCC1c1cccc(Cc2ccccc2F)n1 (configuration not stated) | 55.7
CCn1nc2c(cc1=O)CN(CC(=O)N(C)c1nccs1)CC2 | 5.56
CC(C)=CCN1C[C@H]2CC[C@@H]1CN(C(=O)CCc1n[nH]c(C)n1)C2 | -42.5
C[C@H](NS(C)(=O)=O)C(=O)NCc1cc(-c2ccco2)n[nH]1 | 51.4
Cc1ccc(CN2CCC[C@@H]3CN(C(=O)c4ccco4)C[C@@H]32)o1 | 15.5
O=C(NCc1ccco1)[C@@]12CCO[C@@H]1CCN(CC1CCOCC1)C2 | 20
COCC(=O)N1C[C@H]2CNC[C@@]2(C(=O)NCc2snnc2C)C1 | 18.6
COCC(O)CNc1cncc(Br)c1 (configuration not stated) | 60.3
CCS(=O)(=O)N1CC[C@@H]2[C@@H](CCC(=O)N2CCc2ccccc2)C1 | 9.38
COCCC(=O)N1C[C@@H]2COC[C@]2(COCc2cccnc2)C1 | 10.7
Cc1ccccc1CC(C)(C)NC(=O)c1cccc(OCC(N)=O)c1 | 50.6
Cn1nc2c(cc1=O)CN(Cc1coc(-c3cccc(F)c3)n1)CC2 | 90.3
O=C(NC1CCCC1)N1C[C@H]2CN(c3ccccn3)C[C@@]2(C(=O)O)C1 | 3.92
Cn1cc(NC(=O)c2cc[nH]n2)cc(Cl)c1=O | 10.3
COc1ccc(CN2C[C@@H]3OCCN(CCN4CCCC4)[C@@H]3C2)cc1 | 0.917
COc1ccc(NCc2ccccc2N2CCN(C(C)=O)CC2)cn1 | 24.7

SMILES | Percent Effect [%]
C1CC(CN2C[C@H]3CC[C@@H]2CN(Cc2noc(C4CCCC4)n2)C3)C1 | 8.51
O=C(CC1CC1)N[C@@H]1CN(C(=O)c2ccsc2)C[C@@H]2CCCO[C@@H]21 | 0.901
Cc1cccc(CN2C(=O)CO[C@@H]3CN(Cc4cnn(C)c4)C[C@H]32)c1 | 23.1
Cc1nccc(-c2cccc(NCC(=O)N3CCNC(=O)C3)c2)n1 | 14.9
CC(C)CC(=O)N1CC[C@H]2N(C)CC[C@@]2(C(=O)Nc2ccccc2)CC1 | 15.4
CCCc1ccc(S(=O)(=O)Nc2ccc(=O)n(C)c2)cc1 | 29.1
CC1=C(C#N)C(=O)N(C)C(=O)/C1=C\C1=Cc2ccccc2OC1 | 92.1
Cn1cc(NC(=O)Nc2ccccn2)cc(Cl)c1=O | 121
CNc1cc2c(nn1)CCN(C(=O)c1ccoc1)C2 | 10.7
CC(C)(C)C(=O)N1CCC(COCc2ccccc2)C1 (configuration not stated) | 8
Fc1cnc(N2C[C@H]3CCC[C@@]3(COc3ccccn3)C2)nc1 | 0
NC(=O)CN1C(=O)CO[C@H]2CN(Cc3ccc(Cl)cc3)C[C@H]21 | 10.8
Cc1nnc(NCC(c2cccs2)N2CCCC2)c(C#N)c1C (configuration not stated) | 32.9
CS(=O)(=O)N1C[C@@H]2CC[C@H](C1)N(Cc1cscn1)C2=O | 15.2
Cc1cc(C(=O)Nc2cccn(Cc3ccc(F)cc3)c2=O)no1 | 20.4
Cc1ccc(C(=O)N2C[C@@H]3CCCO[C@@H]3[C@H](N(C)Cc3ccco3)C2)o1 | 3.23
Cc1ccccc1-c1ncc(CNCc2csc(C(C)C)n2)s1 | 20
C(=C\c1ccc(CN2CCCC2)cn1)/c1ccccc1 | 22.6
Cn1nc2c(cc1=O)CN(CC(=O)Nc1ccc(Cl)cn1)CC2 | 103
Cc1noc(C)c1CN1CCO[C@H]2CN(C(=O)C3CCOCC3)C[C@H]21 | 7.96
O=C(Nc1ccc(=O)n(Cc2ccccc2Cl)c1)C1CC1 | 114
O=C1CC(c2ccccc2C(F)(F)F)c2sc(N3CCOCC3)nc2N1 (configuration not stated) | 5
CN(CC(O)CO)c1nc(-c2cccnc2)nc2c1CCNC2 (configuration not stated) | 7.85
CCN(C(=O)c1nc2c(s1)CCCN2Cc1ccccc1)C(C)C | 74.4
Cc1nc(CN2CCCC2c2ccsc2)nc2ccccc12 (configuration not stated) | 54
Cc1noc([C@H]2C[C@H]3OCC[C@H]3N(S(=O)(=O)C3CC3)C2)n1 | 13.3

SMILES | Percent Effect [%]
CN(C)c1nccc(NCc2cc(-c3ccco3)n[nH]2)n1 | 34.3
Cc1nc([C@@H]2C[C@@H]3CCN(C(=O)Cc4cccc(F)c4)C[C@H]3O2)no1 | 9.09
COCc1nc2cc(NCc3ncc[nH]3)ccc2o1 | 38.4
CNc1cc(-c2ccccc2CN)c2cc[nH]c2n1 | 80.7
CC1=N[C@@]2(CC[C@@H]3CN(S(=O)(=O)N(C)C)C[C@@H]32)C(=O)N1CC(C)C | 9.02
CC(=O)N1C[C@@H]2CC[C@H](C1)N(Cc1ccc(Cn3cccn3)cc1)C2 | 14.2
Cc1nccn1-c1ccc(NS(=O)(=O)c2cnn(C(C)C)c2)cn1 | 50.6
Cc1cnccc1-c1cnn(CCNC(=O)c2ccncc2)c1C1CC1 | -1.42
O=C1CC2(CCN(Cc3ccc4cccc(O)c4n3)CC2)CN1 | 63.2
CC(C)c1nccn1-c1cccc(C2CCCN(C3CCCC3)C2)n1 (configuration not stated) | 22.9
CN(C)C[C@@H]1C[C@@H]2CN(C(=O)c3ccoc3)CC[C@@H]2N1CC1CC1 | 7.32
COc1cccc(C(=O)N2C[C@@H](c3ccccc3)[C@@H]3NCCCC[C@@H]32)c1 | 10.3
CN(C)CCN1CCO[C@H]2CCN(C(=O)c3cccs3)CC[C@@H]21 | 15.4
CCC(C)NC(=O)c1coc(COc2cccc(F)c2)n1 (configuration not stated) | 19.7
CN1CCN(C(=O)c2cc(-c3ccco3)cs2)CC1 | 30
Cc1nnc(NCc2ccccc2S(=O)(=O)N(C)C)c(C#N)c1C | 22
COCC1CCN(C(=O)c2cc(-c3ccco3)nc3c(Cl)cccc23)C1 (configuration not stated) | 11.7
COc1ccc(NC(=O)CCC(C)C)c(N2CCN(C(C)=O)CC2)n1 | 11.6
Cc1ccc(NC2CCN(C(=O)CCc3ccco3)CC2)nn1 | 27.7
Cn1nc2c(cc1=O)CN(Cc1nnc(-c3ccc(F)cc3)o1)CC2 | 78.7
c1cnc(N2C[C@H]3CCN(c4cccnc4)C[C@H]3C2)nc1 | 23.1
O=C(NC1CC(F)(F)C1)[C@]12COC[C@H]1CN(Cc1ccccc1)C2 | 24
COc1ccc(CN2C[C@@H]3CC[C@H](C2)N(S(C)(=O)=O)C3)cc1 | 10
Cc1ccc(S(=O)(=O)Nc2ccc(=O)n(C)c2)c(Br)c1 | 32.7
Cc1cc(O)ccc1-c1cc(-c2cnn(C)c2C2CC2)c(C#N)c(N)n1 | 29.1
